Test results from PubChem BioAssay AID707 (Columbia University Molecular Screening Center, 2007).
Out of some 91,000 compounds screened, about 310 (0.34%) were called active. What follows is part of a selection rich in actives, with near analogues and random picks from the rest. Unmarked numbers belong to inactive results. No stated cut-off is given here; in the data, active means inhibition above about 80%; inactive means the rest.

Target: Bifunctional epoxide hydrolase 2 (Homo sapiens) (UniProt P34913)
Assay: soluble epoxide hydrolase inhibitors, primary screen, biochemical, human sEH (AID 707)
Details: recombinant human sEH enzymatic activity assay; at 2 µM; active compounds read high

Sequence of Bifunctional epoxide hydrolase 2 (Homo sapiens) (P34913 whole entry, looked up): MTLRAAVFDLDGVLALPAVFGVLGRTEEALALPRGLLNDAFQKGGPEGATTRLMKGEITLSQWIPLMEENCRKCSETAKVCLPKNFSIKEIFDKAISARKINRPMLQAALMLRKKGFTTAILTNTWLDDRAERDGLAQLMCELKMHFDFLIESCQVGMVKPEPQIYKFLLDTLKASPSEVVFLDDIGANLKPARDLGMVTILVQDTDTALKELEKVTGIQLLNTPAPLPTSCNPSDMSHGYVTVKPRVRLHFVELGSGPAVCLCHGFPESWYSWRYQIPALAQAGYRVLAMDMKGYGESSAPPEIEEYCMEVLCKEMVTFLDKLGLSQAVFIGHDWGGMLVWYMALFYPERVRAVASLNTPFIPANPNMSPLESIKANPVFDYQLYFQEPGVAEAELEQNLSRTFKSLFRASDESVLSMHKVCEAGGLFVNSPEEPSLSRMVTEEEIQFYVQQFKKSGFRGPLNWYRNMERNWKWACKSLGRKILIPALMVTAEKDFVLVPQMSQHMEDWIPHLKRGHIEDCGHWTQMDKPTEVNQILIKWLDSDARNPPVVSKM

Structure (SMILES) | inhibition
N#C/C(=C/c1ccc(Cl)cc1)NC(=O)c1ccccc1 | 3.7%
CON(C)S(=O)(=O)c1ccc2c(c1)NC(=O)C1CCCN21 (stereo not drawn) | -14.7%
O=C(CSc1ccc(/C=N/NC(=O)c2cccc(F)c2)o1)Nc1ccccc1 | 79%
CCOC(=O)/C(=C\c1ccc([N+](=O)[O-])cc1)C(=O)c1cc(C(C)=O)c(Nc2ccccc2)s1 | 10.3%
O=C(O)c1ccccc1NC(=S)NC(NC(=O)c1ccccc1[N+](=O)[O-])C(Cl)(Cl)Cl (stereo not drawn) | 7.4%
Clc1ccc(-c2cc(COc3ccccc3)no2)cc1Cl | -1.1%
CS(=O)(=O)N1CCN(c2ccc(C(=O)NC3C4CC5CC(C4)CC3C5)cc2[N+](=O)[O-])CC1 (stereo not drawn) | -10.1%
CC(=O)Nc1cccc(/C(C)=N/NC(=O)c2ccccc2Cl)c1 | 7.7%
CC(C)CC(=O)N1CCC(O)(CS(=O)(=O)Cc2ccccc2)CC1 | 1.9%
Cc1nn(CC(=O)Nc2nc3ccccc3s2)c(C)c1[N+](=O)[O-] | -6.1%
CCOc1ccc(NC(=O)Nc2cc(C)on2)cc1 | 2.9%
O=C(CCc1ccc(S(=O)(=O)N2CCOCC2)cc1)Nc1ccc2ccccc2c1 | 21.6%
CC(C)N(c1ccccc1)c1ncnc(NCCC(=O)O)c1[N+](=O)[O-] | -1.2%
CCc1ccc(/C=N/NC(=O)c2ccc(OC3CCCC3)cc2)s1 | 95.6% (active)
CCC(=O)Nc1ccc(C(=O)Nc2cc(C)on2)cc1 | -8.6%
O=C(Nc1ccc2oc(-c3ccc4ccccc4c3)nc2c1)c1cccs1 | 34.6%
N#Cc1ccsc1NC(=O)CN1CCCCC1 | -1.4%
COc1ccc(CCNC(=O)c2ccc3c(c2)NC(=O)C(N2CCOCC2)S3)cc1OC (stereo not drawn) | 100% (active)
Cn1c2ccccc2n2c(=O)c(=O)n(CC(=O)c3ccc(F)cc3)nc12 | -2%
O=C(CN1CCCCCC1)Nc1ccc(Br)cc1Br | 9.4%
O=C(NCCSCc1ccccc1)c1ccc(Cl)c(S(=O)(=O)N2CCOCC2)c1 | 78.5%
CC(C)CNC(=S)NNC(=O)c1ccccc1OC(F)F | -9.6%
O=C(CCNS(=O)(=O)c1ccccc1C(F)(F)F)NCc1ccc2c(c1)OCO2 | -4.3%
CC1CCN(C(NC(=O)c2ccco2)C(=O)c2ccccc2)CC1 (stereo not drawn) | -0.8%

Structure (SMILES) | inhibition
CC(Cc1cccs1)NC(=O)NC1CCCCC1 (stereo not drawn) | 92.6% (active)
CC(C)C(NS(=O)(=O)c1cccs1)C(=O)Nc1nc(C(C)(C)C)cs1 (stereo not drawn) | 3.1%
CC(=O)c1cccc(NC(=O)Nc2ccc(C)cc2)c1 | 48.2%
O=C(c1ccccc1)C(Cn1cncn1)C(Sc1ccccc1)c1ccccc1 (stereo not drawn) | -1.8%
ONC(=Nc1ccc(Cl)cc1)c1ccccc1Cl | -9.2%
COc1ccc(Cl)cc1NC(=O)CN(C)C(=O)CNC(=O)C12CC3CC(CC(C3)C1)C2 | 15.5%
CO/N=C/c1ccc(N2CCN(C(=O)c3cccc(Cl)c3)CC2)c([N+](=O)[O-])c1 | -9.1%
COC(=O)c1ccccc1OCC(=O)N1CCN(c2ccc(Cl)cc2)CC1 | 46.4%
COc1ccc(NC(=O)Nc2ccc3nsnc3c2)cc1 | 75.6%
O=C(COc1ccc(Cl)cc1)NCCC1=CCCCC1 | 14.4%
Cc1c(NC(=O)CCCOc2ccccc2)cccc1[N+](=O)[O-] | 11.7%
CC(C)NS(=O)(=O)c1ccc(NC(=O)C2CCCCC2)cc1 | -3.1%
O=C1c2ccccc2C(=O)c2c1cccc2N1CCN(CCO)CC1 | 5.4%
COc1ccc(SCc2noc(C(=O)NCC3CCCO3)c2C(=O)O)cc1 (stereo not drawn) | 1.5%
COCc1cc(C)nc2sc3c(=O)n(-c4cccc5ccccc45)nnc3c12 | 3.4%
COC(=O)c1ccc(C(=O)Nc2cc(Cl)ccc2Cl)cc1NC(=O)c1ccccc1C | -1.7%
CN(C(=O)CSc1nc(C2CC2)nc2ccccc12)c1nc(-c2ccccc2)cs1 | 4.4%
O=C(Cn1cncn1)N/N=C/c1c2ccccc2cc2ccccc12 | 2%
C/C(=N\NS(=O)(=O)c1cccc([N+](=O)[O-])c1)c1cc2ccccc2o1 | 7.3%
O=C(NNC(=O)c1cccnc1)Nc1ccccc1 | -21.5%
COc1ccccc1OCCNc1cc(N2CCOCC2)ccc1[N+](=O)[O-] | -3.3%
COC(=O)CNC(=O)c1ccccc1[N+](=O)[O-] | -15.7%
C=CCOc1c2ccc(C(=O)N(CC)c3ccc(OC)cc3)cc2nn1C | 10.6%
Cc1ccccc1CSCCNC(=O)c1ccc(N(C)S(=O)(=O)c2ccccc2)cc1 | 36.1%

Structure (SMILES) | inhibition
CCOC(=O)NCc1ccc2c(c1)OCO2 | 4.7%
O=[N+]([O-])c1ccccc1NCc1ccc(Cl)cc1 | -1%
Cc1ccsc1C(C(=O)NC1CCCCC1)N(C(=O)Cc1cccs1)C1CC1 (stereo not drawn) | 5.3%
Cc1noc(C)c1S(=O)(=O)N(CC(=O)NCc1ccc(Cl)cc1)c1ccc2c(c1)OCO2 | 14.5%
O=C1CCN(C(=O)Nc2ccccc2)N1 | 2.7%
COc1ccc(C(=O)Nc2ccccc2C(=O)N/N=C/c2ccccc2OC)cc1 | 4.7%
Cc1cccc(NC(=O)c2ccc(OCC(=O)NCc3ccccc3)cc2)c1C | 3.8%
CCOc1ccc(C(=O)NC2CCN(S(=O)(=O)CC)CC2)cc1 | -0.5%
NC(=O)N1CCCC1C(=O)Nc1ccc(Cl)c(Cl)c1 (stereo not drawn) | 6.3%
O=C(CSCc1ccc([N+](=O)[O-])cc1)Nc1cccc(C(=O)Nc2ccccc2C(=O)O)c1 | -3.9%
Cc1cccc(-n2cnc(C(=O)Nc3cccnc3)c2)n1 | -6.9%
Cc1cccc(N(C(=O)Cc2cccs2)C(C(=O)NC2CCCC2)c2ccsc2)c1 (stereo not drawn) | 1.9%
CCC(=O)OCc1c(C(F)(F)F)nn(C)c1Oc1cccc(C(F)(F)F)c1 | 7.8%
COc1ccc2c(c1)SC(C)CC2=O (stereo not drawn) | -11.8%
CCCCNC(=O)CSc1nc2ccc(NC(=O)CSc3nnc(COc4ccccc4C)n3C)cc2s1 | 88.5% (active)
CC1=NN(C(=O)Cc2ccc(C)cc2)C(O)(c2cccnc2)C1 (stereo not drawn) | 3.6%
COc1cc(C2C(C(=O)OCCC#N)=C(C)NC3=C2S(=O)(=O)c2ccccc23)cc(OC)c1OC (stereo not drawn) | 8.9%
Cc1cc2cc3c(N)[nH]nc3nc2cc1C | 4.3%
Cc1ccccc1C(=O)N1CCC(C(=O)Nc2ccc(S(=O)(=O)N(C)C(C)C)cc2)CC1 | 83.8% (active)
O=C(/C=C\NCC(=O)c1ccccc1)c1ccccc1 | 2.3%
Cc1ccc(-c2nnc(-n3nnc4ccccc43)c3ccccc23)cc1 | -3.9%
COc1ccc(C(=O)NCCc2ccc(S(N)(=O)=O)cc2)cc1OC | 6.9%
COc1ccc(CCNC(=S)NC(=O)/C=C/c2ccc(C)cc2)cc1OC | -0.9%
CC(C)C(OC(=O)c1cccs1)C(=O)NC1CCCCC1 (stereo not drawn) | -8.3%

Structure (SMILES) | inhibition
O=C1CSC(c2ccccc2)N1c1nc(-c2ccc(Cl)cc2Cl)cs1 (stereo not drawn) | 10.5%
O=C(NNS(=O)(=O)c1ccc(Cl)cc1)C1CCN(Cc2ccccc2)CC1 | -4%
c1ccc2c(C[n+]3csc4ccccc43)cccc2c1 | -9%
COc1ccc(C(=S)Nc2ccccc2)cc1 | 4.8%
O=C(Nc1ccn(Cc2ccccc2F)n1)c1ccc(COc2ccc(Cl)cc2Cl)o1 | 1.6%
CCC(C)n1c(-c2cc(OC)c(OC)c(OC)c2)nc2nc3ccccc3nc21 (stereo not drawn) | -0.7%
COc1ccc(C(=O)NC(=S)Nc2ccccc2N2CCN(S(C)(=O)=O)CC2)cc1OC | 12.4%
Cc1ccc(OCC(=O)N/N=C/c2ccncc2)cc1 | -19.2%
Cc1nn(-c2ccccn2)c2c1C(c1ccncc1)C1=C(CC(C)(C)CC1=O)N2 (stereo not drawn) | -0.7%
CC1Cc2ccccc2N1CC(=O)Nc1ccc2c(c1)OC(F)(F)O2 (stereo not drawn) | 49.2%
COc1cccc(NC(=O)Cc2ccc(C)cc2)c1 | 1.6%
CCCCNC(=O)c1onc(CSc2cccc(OC)c2)c1C(=O)O | -10.5%
COc1cccc(/C=N/NC(=O)C(=O)N2CCCC2)c1 | -4.3%
Cc1cc(OC(=O)c2c(Cl)cccc2Cl)nc(C)n1 | -21.2%
O=C(/C=C/c1ccccc1)N/C(=C/c1ccccc1)C(=O)Nc1ccccc1O | 2.8%
COc1ccc2c(c1OC)C(=O)c1ccccc1C2=O | -2.2%
Cc1cc([N+](=O)[O-])c(NC2CCCCC2)c([N+](=O)[O-])c1 | -4.6%
O=C(NC1CCCCC1)c1cc([N+](=O)[O-])ccc1N1CCOCC1 | 2.6%
O=C(CN1C(=O)NC2(CCCC2)C1=O)Nc1ccc(F)c(F)c1F | -1.5%
CC(=O)c1cn(CCCCCCCCCCn2cc(C(C)=O)c(=O)[nH]c2=O)c(=O)[nH]c1=O | -2%
CNC(=S)NNC(=O)c1sccc1OCc1ccccc1 | -3.9%
